High-throughput results deposited in PubChem by Broad Institute.
The sample as a whole holds a higher share of hits than the screen did.
EZH2 inh: inhibitors of human EZH2/PRC2 methyltransferase | Q15910 | PRC2 H3K27 methylation, DELFIA TRF, 1 h | inhibition, % at 12.5 µM | actives 0.35% (n = 57,000) | AID 651548;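 active means mean inhibition of replicates at least 50% and every single replicate also reaching 50%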;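 further: dimethyl H3K27 on biotinylated H3 21-44 peptide detected by antibody; plate controls were median neutral control wells for no effect and median positive control wells for full effect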
Target sequence (Q15910 whole entry, looked up): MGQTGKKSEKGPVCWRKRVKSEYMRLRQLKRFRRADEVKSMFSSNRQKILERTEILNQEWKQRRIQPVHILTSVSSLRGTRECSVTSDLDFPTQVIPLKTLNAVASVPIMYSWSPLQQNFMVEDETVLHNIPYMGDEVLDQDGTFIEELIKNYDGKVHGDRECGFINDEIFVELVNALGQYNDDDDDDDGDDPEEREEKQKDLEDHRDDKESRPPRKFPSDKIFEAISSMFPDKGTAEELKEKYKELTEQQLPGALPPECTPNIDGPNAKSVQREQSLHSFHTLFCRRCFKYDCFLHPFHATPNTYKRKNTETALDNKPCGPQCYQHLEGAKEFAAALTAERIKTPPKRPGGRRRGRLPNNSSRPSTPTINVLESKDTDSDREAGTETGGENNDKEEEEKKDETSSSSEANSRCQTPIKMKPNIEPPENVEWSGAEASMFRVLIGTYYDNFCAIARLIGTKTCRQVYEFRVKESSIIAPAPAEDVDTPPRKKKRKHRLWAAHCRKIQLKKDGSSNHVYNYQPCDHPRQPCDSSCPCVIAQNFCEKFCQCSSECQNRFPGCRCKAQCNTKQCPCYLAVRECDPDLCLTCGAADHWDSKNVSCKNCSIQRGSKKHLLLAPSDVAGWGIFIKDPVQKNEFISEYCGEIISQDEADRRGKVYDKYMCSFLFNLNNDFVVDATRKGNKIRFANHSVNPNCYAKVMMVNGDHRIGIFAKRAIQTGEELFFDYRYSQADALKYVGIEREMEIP
Starred values were filed as active, the others as inactive.

SMILES	EZH2 inh
CC(C)(C)ONC(=O)c1ccc(-n2cc(C(=O)NO)nn2)cc1	1.0
O=C(CSc1nc(-c2ccccc2)cc(=O)[nH]1)Nc1cc(C(F)(F)F)ccc1Cl	64.5*
CC1=C(C/C=N/NC(=O)CCCCCC(=O)O)C(C)(C)CCC1	28.8
O=C(CSc1n[nH]c(-c2ccc(Cl)cc2)n1)Nc1ccc(Br)c(Cl)c1	-3.9
COc1c(O)c2c(=O)cc3c4c5c(cc(=O)c6c(O)c(OC)c(CC(C)O)c(c(c1CC(C)O)c24)c65)OCO3 (stereo unspecified)	2.4
Cc1cc(=O)oc2c(O)c(O)ccc12	-3.3
O=C(CC1(O)C(=O)N(Cc2ccc(Cl)cc2)c2ccccc21)c1cc2ccccc2oc1=O (stereo unspecified)	8.3
CCOc1ccccc1-c1nc(SCC(=O)Nc2sc3c(c2C#N)CCCC3)n[nH]1	-27.4
O=C(CCCCC(=O)N/N=C/c1cccc(O)c1O)NO	3.5
Cc1ccc(NCc2ccc(C(=O)Nc3ccccc3[N+](=O)[O-])cc2)cc1C	2.2
CCOc1ccc(NC(=O)CSc2nnc3c4c5c(sc4nc(SC)n23)CCC5)cc1	2.4
CC(CC[C@]1(C)C2CCC=C(CO)[C@]2(C)CC[C@H]1C)CC(=O)O (stereo partly specified)	14.6
C[C@@H]1CC[C@]2(C)[C@H](CC[C@@H](O)[C@]2(C)O)[C@@]1(C)CC/C(=C/CO)CO	87.4*
O=C(O)/C=C\C(=O)Nc1ccccc1SCC(O)Cn1ccc(C(F)(F)F)n1 (stereo unspecified)	8.4
COC(=O)CC1C(=O)NCCN1C(=S)Nc1cccc(OC)c1 (stereo unspecified)	15.8
O=C(NO)c1cccc(C(=O)N/N=C/c2ccc(O)c(O)c2O)c1	95.0*
CCCCCCCNS(=O)(=O)c1cccc2c(Cl)cccc12	41.3
O=C(NO)c1cccc(C(=O)N/N=C/c2ccc(O)cc2O)c1	-3.1
O=C(O)CCC(NC(=O)c1ccc(I)cc1)C(=O)O (stereo unspecified)	-17.0
COc1ccc(C(CC(=O)O)C(=O)O)cc1OC (stereo unspecified)	-3.2
Cc1ccc(-c2ccc3c(c2)O[C@H](CN(C)Cc2ccc(C(=O)O)cc2)[C@@H](C)CN([C@H](C)CO)S3(=O)=O)cc1	50.4*
CC(C)(C)c1cc(C(F)(F)F)c(C#N)c(SCC(=O)Nc2sc3c(c2C#N)CCCC3)n1	-1.7
COc1ccc(CCN=C2CCc3ccccc3N2)cc1OC	4.2
O=C(c1ccccc1)N1CC(=O)N(OCc2ccccc2)C1c1cccs1 (stereo unspecified)	-5.4
Cc1sc2c(c1C)-c1nc(SCC(=O)C(C)(C)C)ncc1S(=O)(=O)N2C	16.5
SMILES	EZH2 inh
COC(=O)c1ccccc1NC(=O)CCSc1ccc(C)cc1	54.3*
COC(=O)C1=CC(C(=O)c2ccccc2)=NN(c2ccccc2)C1C(=O)OC (stereo unspecified)	12.4
C/C(=C/C(=O)O)CCC1C(C)CCC2C(C)(C=O)C(O)CCC12C (stereo unspecified)	15.1
Cc1ccccc1-c1nc(SCC(=O)Nc2sc3c(c2C#N)CCCC3)n[nH]1	55.4*
C=Cc1ccc(O[C@@H]2O[C@H](CO[C@@H]3O[C@@H](C)[C@H](O)[C@@H](O)[C@H]3O)[C@@H](O)[C@H](O)[C@H]2O)cc1	87.2*
CC1(C)CC[C@]2(C(=O)O[C@@H]3O[C@H](CO)[C@@H](O)[C@H](O)[C@H]3O)CC[C@]3(C)C(=CCC4[C@@]5(C)CC[C@H](O[C@@H]6O[C@H](C(=O)O)[C@@H](O[C@@H]7O[C@H](CO)[C@@H](O)[C@H](O)[C@H]7O)[C@H](O)[C@H]6O[C@@H]6O[C@H](CO)[C@@H](O)[C@H](O)[C@H]6O)C(C)(C)C5CC[C@]43C)C2C1 (stereo partly specified)	11.0
COC(=O)c1ccccc1NC(=O)Cn1c(C)ccc1C	-8.0
O=C(CSc1nc(-c2ccccc2)cc(=O)[nH]1)Nc1cccc(Cl)c1Cl	46.5
Brc1ccc(CNc2nc3ccccc3n2CCN2CCOCC2)cc1	10.9
COc1ccc(OC)c(NC(=O)CSc2nc(C)cc(=O)[nH]2)c1	-4.1
CCN(CC(=O)Nc1ccc(I)cc1)S(=O)(=O)c1ccc2ccccc2c1	23.3
O=C(O)c1cccc(CSc2nc(-c3ccc(Cl)cc3)cc(C(F)(F)F)n2)c1	50.1*
O=C(NO)c1cccc(C(=O)N/N=C/c2ccc3c(c2)OCCO3)c1	25.0
O=c1c(O)c(-c2ccccc2)oc2cc(O)cc(O)c12	-0.6
CCN(CC(=O)Nc1ccc(Cl)c(C(F)(F)F)c1)S(=O)(=O)c1ccc(C)cc1	11.7
O=c1c(O[C@@H]2OC[C@H](O)[C@H](O)[C@H]2O)c(-c2ccc(O)cc2)oc2cc(O)cc(O)c12	99.7*
CCOc1cc(/C=C2\SC(=S)NC2=O)cc(Cl)c1OC(=O)c1ccc(OC)cc1	66.9*
CS(=O)(=O)N(CC(=O)Nc1ccccc1Br)c1cc(Cl)c(Cl)cc1Cl	12.8
C/C=C/[C@@H](CCn1cc(CCO)nn1)[Si](C)(C)c1ccc(OC)cc1	13.4
Cc1cc(Cl)c(S(=O)(=O)Nc2cccc(C(F)(F)F)c2)cc1OCC(N)=O	2.1
COC(=O)c1ccccc1NC(=O)COc1ccc(Br)cc1C(C)(C)C	23.7
O=C(COc1ccc(Cl)cc1)Nc1ccc(O)cc1C(=O)O	0.6
O=C(CSc1nnc2ccccn12)Nc1c(Cl)cc(Cl)cc1Cl	-9.0
O=C(Nc1ccc(NS(=O)(=O)c2cccc(C(=O)Nc3ccc(Br)cc3)c2)cc1)c1ccccc1	15.2
CN(C)CCCOc1ccc(/C=N/NC(=O)CCCCCCC(=O)Nc2ccccc2O)cc1	-13.6
SMILES	EZH2 inh
CC1(C)CC[C@]2(C(=O)O)CC[C@]3(C)C(=CCC4[C@@]5(C)C[C@@H](O)[C@H](O)[C@@](C)(CO)C5CC[C@]43C)[C@@H]2[C@@H]1O (stereo partly specified)	55.1*
O=C(Nc1c(Cl)cc(Cl)cc1C(=O)NCc1cccnc1)c1cccc([N+](=O)[O-])c1	-5.9
CS(=O)(=O)N1CCN(c2ccccc2NC(=O)COc2ccc(Cl)cc2)CC1	4.2
C[C@@H]1CN([C@H](C)CO)S(=O)(=O)c2ccc(/C=C/c3ccccc3)cc2O[C@@H]1CN(C)Cc1ccc(C(=O)O)cc1	19.5
C[C@H](CO)N1C[C@H](C)[C@@H](CN(C)Cc2ccc(F)cc2)Oc2cc(Br)ccc2S1(=O)=O	58.1*
Cc1ccc(-c2ccc3c(c2)O[C@H](CN(C)Cc2ccc(C(=O)O)cc2)[C@@H](C)CN([C@@H](C)CO)S3(=O)=O)cc1	44.2
O=C1C[C@@H](c2ccc(O)c(O)c2)Oc2cc(O[C@@H]3O[C@H](CO)[C@@H](O)[C@H](O)[C@H]3O)cc(O)c21	5.2
O=c1c(O[C@@H]2OC[C@H](O)[C@H](O)[C@H]2O)c(-c2ccc(O)c(O)c2)oc2cc(O)cc(O)c12	68.7*
COC(=O)c1sccc1-c1ccc(-c2ccn(C(=O)c3ccc(Cl)cc3)n2)o1	36.5
C[C@H](CO)N1C[C@H](C)[C@H](CN(C)Cc2ccc(C(=O)O)cc2)Oc2cc(/C=C/c3ccccc3)ccc2S1(=O)=O	52.1*
C[C@@H]1CN([C@@H](C)CO)C(=O)c2cc(NS(=O)(=O)c3cccs3)ccc2O[C@H]1CN(C)Cc1ccc(-c2ccccc2)cc1	59.9*
O=C(c1ccc([N+](=O)[O-])cc1)N(Cc1cc2ccccc2[nH]c1=O)c1ccccc1	-0.6
Cc1ccc(Nc2nc(Oc3ccc(=O)[nH]n3)nc(N3CCOCC3)n2)cc1	0.9
CN(C)c1nc(OC(C(F)(F)F)C(F)(F)F)nc(N(c2ccccc2)c2ccccc2)n1	-3.8
O=c1c(O[C@@H]2O[C@H](CO)[C@H](O)[C@H](O)[C@H]2O)c(-c2ccc(O)cc2)oc2cc(O)cc(O)c12	5.2
O=C(CCCCC(=O)N/N=C/c1ccc(-c2ccccc2)c(F)c1)NO	-11.8
COc1ccc(-n2c(SCC(=O)Nc3ccc(Cl)cc3C)nnc2-c2ccccc2F)cc1	3.4
O=C(CCCCCCC(=O)Nc1ccccc1O)N/N=C/c1ccc(O)c(O)c1	-26.8
COC(=O)c1ccc(NC(=O)CSc2nc3ccccc3c(=O)n2-c2ccc(Cl)cc2)cc1	-3.5
N#C[C@@H](O[C@@H]1O[C@H](CO)[C@@H](O)[C@H](O)[C@H]1O[C@@H]1O[C@H](CO)[C@@H](O)[C@H](O)[C@H]1O)c1ccccc1	-11.0
O=C(CCCCCC(=O)Nc1ccccc1O)N/N=C\c1cc(O)ccc1O	16.9
COc1ccc(-c2cc(-c3cccs3)nc(SC(C(=O)O)c3ccccc3)c2C#N)cc1 (stereo unspecified)	72.1*
O=C(CCCN1C(=O)c2ccccc2C1=O)Nc1ccc2ccccc2c1	-14.2
